HT1080-NT tox: qHTS for induction of synthetic lethality in tumor cells producing 2HG: qHTS for the HT-1080-NT fibrosarcoma cell line; HT-1080-NT fibrosarcoma viability, CellTiter-Glo ATP luminescence, 48 h; Potency, µM (top dose mostly 46.1 µM), for the others: at the top dose activity, negative = less viability, usual class: cytotoxic; 360,000 compounds, 1.6% hits; AID 686970, 2013;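 note: NT is the 2HG producing partner of a matched IDH1 knockdown line; 0% = DMSO-treated cells and -100% = media-only wells without cells; nearly all actives have a fitted effect of over 55% in size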
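Toxicity toward the 2HG-producing NT line was scored as %Activity, normalised to DMSO and no-cell wells, from CellTiter-Glo luminescence after 48 hours' treatment.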
HT1080 IDH1KD tx: qHTS for induction of synthetic lethality in tumor cells producing 2HG: qHTS for the HT-1080-IDH1KD cell line; 360,000 compounds, 2% hits; HT-1080 IDH1 knockdown viability, ATP luminescence, 48 h; Potency, µM (series often up to 46.1 µM), inactives show top-dose activity, negative = toxicity, actives largely listed as cytotoxic;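 note: 0% = DMSO wells and -100% = cell-free medium wells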
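Viability of IDH1-knockdown HT-1080 fibrosarcoma cells was assessed by CellTiter-Glo after 48 h at 37 °C with titrated compound; concentration-effect curves were classified by fit quality and response size.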
KB-V1 cytotox: qHTS assay for MDR1-selective chemotherapeutics: Primary screen using the drug-selected MDR subline cells KB-V1; KB-V1 MDR cells viability, CellTiter-Glo, 72 h; Potency, µM (top dose mostly 46.1 µM), most hits filed as cytotoxic; 400,000 compounds, 3.4% hits; AID 1347076, 2019; note: nearly all actives have a fitted effect of over 60% in size
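qHTS viability screen in drug-selected KB-V1 MDR cells: 72 h compound treatment at 37 degrees C, ATP luminescence end point.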
KB-3-1 tox: qHTS assay for MDR1-selective chemotherapeutics: Primary screen using the parental adenocarcinoma cell KB-3-1; KB-3-1 viability, CellTiter-Glo ATP luminescence, 72 h; Potency, µM (series often up to 46.1 µM), hits mostly cytotoxic; 400,000 compounds, 1.4% hits; AID 1347075, 2019; note: nearly all actives have a fitted effect of over 60% in size
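Cytotoxicity in the drug-sensitive parental line KB-3-1 was scored as loss of CellTiter-Glo luminescence following 72 h incubation with compound. Values come from curve fitting of normalized concentration-response data.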
Active calls of the source: *; i = inactive; u = inconclusive; x = not tested or not shown; ! = not confirmed by another sample. Only some compounds are listed: those with a hit (about 5.7% of all), similar ones and a draw of the others. Calls come from the whole dose curve; as a rule, active = well fitted curve in the direction sought with a large enough effect; inconclusive = small, poorly fitted or top-dose-only effect, or another doubt; inactive = no such curve, though single readings can be large; an effect the other way counts as inactive or inconclusive. Unless noted, % is set by controls: 0 for no effect and ±100 for the full control effect; potency is the fitted concentration of half-maximal effect.

SMILES | HT1080-NT tox | HT1080 IDH1KD tx | KB-V1 cytotox | KB-3-1 tox
CCN1C(=O)/C(=C\c2ccncc2)SC1=Nc1ccc(C)c(C)c1 | -1.6% | -15.9% | 14.6µM* | u
CN1C/C(=C/c2ccncc2)C(=O)/C(=C/c2ccncc2)C1 | -5.6% | -3.8% | i | i
Cc1ccc(-c2csc3ncnc(N4CCN(C(=O)c5ccco5)CC4)c23)cc1 | u | u | 20.6µM* | i
CCOc1ccc(-n2c(=O)c3c(C)c(C)sc3n(CC(=O)N3CCC(C)CC3)c2=O)cc1 | x | x | i | i
Cc1cc(C)cc(NC(=O)NCc2noc3ccccc23)c1 | x | x | i | i
COc1ccc(C(CC(=O)Nc2ccc(F)c(Cl)c2)N2Cc3ccccc3C2=O)cc1OC (stereo unspecified) | x | x | 18.4µM* | i
CCCCN(CC)CCNC(=S)Nc1ccc2nc(N3CCN(C)CC3)cc(C)c2c1 | 25.9µM* | u | i | u
CC(=O)c1ccc(NC(=O)COc2ccccc2-c2nc(-c3ccc(C)cc3)no2)cc1 | x | x | i | i
N#Cc1ccccc1Sc1ccccc1C(=O)Nc1ccc(Br)cc1 | 0.7% | -0.6% | 18.4µM* | i
CCCCC[C@H]1CN(CCc2ccccc2)C(=O)[C@@H]1CC(=O)NCc1ccc(OC)cc1 | -3.9% | -3.3% | 18.4µM*! | u
CCN1CCN(CC(=O)Nc2sc3c(c2C#N)CCC(C)C3)CC1 (stereo unspecified) | 18.4µM* | u | u | u
Cc1ccc(C(=O)N/N=C/c2ccc(-c3cccc(Cl)c3)o2)cn1 | 25.9µM* | u | u | u
COc1ccc(C(=O)c2cn(CC(=O)Nc3cc(C)ccc3C)c3nc(C)ccc3c2=O)cc1 | x | x | i | i
Cc1ccc(CSCc2nc3ccccc3[nH]2)cc1 | -0.9% | u | i | i
COc1cc(Cl)c(C)cc1NC(=O)Cn1ncc2c(=O)oc3ccccc3c21 | x | x | i | i
CC(C)(C)c1ccc(-c2nnc(NC(=O)Nc3ccc4ccccc4c3)s2)cc1 | x | x | i | u
COc1ccc(S(=O)(=O)Nc2cccc(-c3ccc(N4CCCC4)nn3)c2)cc1F | x | x | i | u
CC(=O)c1c(C)[nH]c(C(=O)OCC(=O)Nc2sc3c(c2C#N)CCC(C)C3)c1C (stereo unspecified) | -9.4% | 25.9µM* | i | i
CCCCCCCCNC(=O)/C(C#N)=C/c1ccc(SC)cc1 | -2.0% | -0.2% | 20.6µM* | i
O=C(Nc1ccc(Cl)c([N+](=O)[O-])c1)C(Sc1ccccc1)c1ccccc1 (stereo unspecified) | u | 20.6µM* | u | 25.9µM*
Cc1nc(C#N)nc(Oc2ccccc2)c1Cl | 16.3% | 19.6% | x | x
CCOC(=O)c1ccc(N=c2sc(C(=O)OC)cc(=O)n2-c2ccc(C(=O)OCC)cc2)cc1 | 16.4µM* | u | u | u
c1ccc(CCn2c(SCc3ccccc3)nnc2-c2ccncc2)cc1 | -5.2% | -2.0% | i | i
COC(=O)[C@@]1(Cc2ccc(F)cc2)[C@H]2c3cc(C(=O)N4CCCC4)n(CC4CC4)c3C[C@H]2CN1C(=O)c1ccccc1 | u | u | u | i
O=C1CC(c2ccccc2)Cc2[nH]c(=O)c(C(=O)Nc3ccc(OC(F)(F)F)cc3)cc21 (stereo unspecified) | x | x | i | i
SMILES | HT1080-NT tox | HT1080 IDH1KD tx | KB-V1 cytotox | KB-3-1 tox
COc1ccc(NC(=O)CSc2nc(-c3cccs3)cc(C(F)(F)F)n2)c(OC)c1 | x | x | i | i
CCOC(=O)C1CCN(C(=O)CSc2n[nH]c(-c3ccccc3Cl)n2)CC1 | x | x | i | i
CCOC(=O)N1CCc2c(sc3c2C(=O)NC(c2cc(OC)c(OC)c(OC)c2)N3)C1 (stereo unspecified) | x | x | i | 16.4µM*
Cc1cc(F)ccc1NC(=O)CCS(=O)(=O)c1cccc2nsnc12 | x | x | u | i
COc1ccc(-c2cc(NC=O)c3ncc(-c4cccc(C(F)(F)F)c4)n3c2)cc1OC | u | 20.6µM* | u | u
O=C(Cn1c(SCCOc2ccccc2Cl)nc2ccccc21)N1CCOCC1 | x | x | i | i
COc1cccc(N2C(=O)CSC23C(=O)N(CC(=O)NCc2ccc(C)cc2)c2ccccc23)c1 (stereo unspecified) | x | x | i | i
CCOc1ccc(S(=O)(=O)Nc2nc3ccccc3nc2N2CCN(C)CC2)cc1 | -1.4% | 0.5% | i | i
C(=C\c1ccccc1)/C=N/Nc1nc2ccccc2[nH]1 | u | u | i | 14.6µM*
Cc1ccc(C)c(Cn2c(C(C)NC(=O)c3ccc(F)cc3)nc3ccccc32)c1 (stereo unspecified) | x | x | i | i
Cc1ccc(S(=O)(=O)NCc2ccncc2)cc1C | -4.6% | 23.1µM* | i | u
CCCCC(=O)NNC(=O)c1c(O)c2ccccc2[nH]c1=O | -13.0% | 6.3% | 9.2µM* | i
Cc1c(Cl)cccc1NC(=O)Nc1nnc(N2CCCCCC2)s1 | x | x | i | i
O=C(CSc1nnnn1-c1ccc2c(c1)OCO2)NCc1ccccc1 | u | 12.6µM* | 11.6µM* | 7.31µM*
CCCCN(C)CCNC(=O)Cn1ncc2c3ccccc3n(CCC)c2c1=O | x | x | i | i
CCc1ccccc1N1C(=O)N(Cc2cc(=O)n3ccccc3n2)c2ccccc2S1(=O)=O | x | x | i | i
COc1ccc(Nc2ccnc(Nc3ccc(OC)cc3)n2)cc1 | 23.1µM* | 20.6µM* | 16.4µM* | u
O=C(COc1ccccc1F)Nc1ccc2oc(-c3cccc(Cl)c3)nc2c1 | x | x | i | i
COc1ccc(C(=O)O/N=C(\N)Cc2ccc([N+](=O)[O-])cc2)c(OC)c1 | u | 18.4µM* | u | i
COC(=O)[C@]12CCCCC=C1N(Cc1cccc3ccccc13)C(=O)[C@H](CC(=O)NCc1cccs1)C2 | u | u | 16.4µM* | u
CCc1nc2ccc(C(=O)N(C)Cc3ccccc3)cn2c1N(CC)Cc1cccc(Br)c1 | u | u | i | i
C=C1CCC[C@]2(C)C[C@H]3OC(=O)C(CN4CCCCC4CO)[C@H]3CC12 (stereo partly specified) | u | u | i | u
CC(Nc1nc(-c2ccccc2)nc2ccccc12)c1ccccc1 (stereo unspecified) | u | -17.5% | i | u
O=C(CN(Cc1ccccc1)S(=O)(=O)c1ccc(F)cc1)NCCC1=CCCCC1 | -1.3% | -0.9% | u | i
COc1ccc(CCNC(=O)CSc2ccc(NC(C)=O)cc2)cc1OC | 3.7% | 1.0% | i | i
Cc1ccccc1N=C/C=C1\N(C)c2ccccc2C1(C)C | -5.3% | -4.8% | 23.1µM* | i
COc1ccc(/C=N/n2c(SC)nnc2-c2ccccc2)c(OC)c1OC | -16.4% | u | 5.17µM* | u
COc1ccc(NC(=S)Nc2ccc(OCc3ccccc3)cc2)c(OC)c1 | -13.7% | -10.8% | 16.4µM* | u
